# Source: PubChem BioAssay
# Rows were chosen to be rich in hits. Some 4.3% of all compounds tested hit in one or more screens of this group.
# Peg3 promoter: inhibitors of Peg3 promoter | inhibition, % at 20 µM | hit rate 1.7% among 360,000 | HeLa PEG-Prom luciferase reporter, luminescence, overnight;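 active = inhibition of at least 50% at 20 µM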
# CF NFkB inh: blocks PAF-induced NF-kB reporter in cystic fibrosis cells. AID 588850. inhibition, % at 5 µM. hit rate 0.86% among 360,000. KKLEB NF-kB-GFP reporter, GFP fluorescence overnight;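 active = at least 50% inhibition at 5 µM, scaled per plate between neutral and stimulator controls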;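 note: PAF is a Pseudomonas aeruginosa culture filtrate used as stimulus; plate controls were PAF-stimulated DMSO wells for no effect and unstimulated DMSO wells for full effect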
# KKLEB tox: CF airway cell cytotoxicity counter-screen | AID 602141 | activity change (cytotoxicity), % at 5 µM | hit rate 0.36% among 360,000 | KKLEB CF airway cells viability, ATPlite luminescence, overnight; stronger effect = lower value; cells stimulated with P. aeruginosa culture filtrate;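 active = corrected activity change at or below -50% at 5 µM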
# CHOP inh: inhibitors of CHOP induction in ER stress response. CHO-K1 CHOP-promoter luciferase, tunicamycin-induced, 15-18 h. hit rate 3.8% among 220,000. AID 2732. inhibition, % at 10 µM;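 active = compounds that reduced the stress-induced luciferase reporter signal by more than about 70% of percent inhibition, limit read from the data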;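 note: 0% = tunicamycin plus vehicle and 100% = wells without tunicamycin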
# HIF-2a block: HIF-2a inhibition; inhibition, % at 18.8 µM; AID 624352; 786-0 RCC cells HIF-2a reporter, luciferase luminescence, overnight; hit rate 0.72% among 360,000;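 active = inhibition of the luminescence signal of 40% or more relative to plate controls, in a single-dose primary screen at 18.75 µM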
# MITF TRPM1 inh: inhibitors of MITF-driven TRPM1 promoter in melanoma cells. inhibition, % at 12.5 µM. hit rate 0.83% among 330,000. SK-MEL-5 TRPM1 promoter luciferase, 24 h;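 active = mean inhibition across replicates of 60% or more, whatever share of single replicates reaches that level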
# * marks the source's active call; other numbers are inactive results; nt = no result given.
SMILES,Peg3 promoter,CF NFkB inh,KKLEB tox,CHOP inh,HIF-2a block,MITF TRPM1 inh
COc1ccccc1NC(=O)Nc1nc(CC(=O)N2CCN(c3ccccc3F)CC2)cs1,52*,-23,5,nt,-18,-11
Cc1ccc(N=N/C(=C\O)C(=O)c2ccncc2)cc1,0,11,-4,89*,-5,-10
CCC(C)(C)C1CCc2c(sc(NC(=O)c3ccoc3C)c2C(N)=O)C1 (stereo unspecified),6,-2,-1,72*,31,-6
Cc1ccc(CNC(=O)C2CCC(CNS(=O)(=O)c3cccs3)CC2)cc1 (stereo unspecified),11,2,0,nt,5,3
CC(=O)Nc1ccc(NC(=O)CSc2nc3[nH]ncc3c(=O)n2-c2ccccc2)cc1,-4,1,1,nt,16,-5
CCOc1ccc(OCC(=O)N(CCC2=CCCCC2)c2c(N)n(Cc3ccccc3)c(=O)[nH]c2=O)cc1,83*,72*,-62*,nt,4,77*
CCc1ccc(NC(=O)Nc2ccc3c(c2)N(C)C(=O)CS3)cc1,40,21,0,75*,-36,-5
C[C@@H]1CN([C@@H](C)CO)S(=O)(=O)c2ccc(Br)cc2O[C@@H]1CN(C)C(=O)C1CC1,1,-12,8,nt,6,nt
O=[N+]([O-])c1ccc(/C=N/NS(=O)(=O)c2ccc(Cl)cc2)o1,17,4,9,-18,7,12
COc1cccc(CN2CCN(Cc3ccc4c(NC(C)=O)cccc4n3)CC2CCO)c1 (stereo unspecified),2,-7,9,-19,15,-18
CN(Cc1ccc(OC(F)F)cc1)C(=O)c1cccc(S(=O)(=O)N2CCN(Cc3ccccc3)CC2)c1,16,11,-19,nt,13,31
COc1cccc(-n2c(N)c(C(=O)Nc3c(C)n(C)n(-c4ccccc4)c3=O)c3nc4ccccc4nc32)c1,60*,19,-27,46,8,13
O=C(O)c1ccc(Cl)cc1NC(=O)C1CCN(S(=O)(=O)c2cccs2)CC1,-1,-11,30,nt,11,nt
O=C(NCCc1cscn1)C1CCC(=O)N(Cc2ccc(Cl)cc2)C1 (stereo unspecified),11,-2,0,nt,5,-16
CCn1c(SCC(=O)Nc2sccc2C(N)=O)nnc1C1CC1,-4,1,5,nt,-7,2
FC(F)(F)c1cccc(NC(=S)NCc2ccc(Cl)cc2)c1,40,28,5,95*,-19,3
CCN(CC)CCCN(C(=O)c1ccco1)c1nc(-c2ccc(Cl)cc2)cs1,64*,7,0,nt,13,-7
O=C(Nc1cccc(Cl)c1)Nc1cnccn1,-45,24,-5,nt,-78,-20
Cc1ccc(S(=O)(=O)c2c(C)nn(-c3ccccc3)c2OC(=O)c2ccco2)cc1,22,-4,-8,103*,16,12
Cc1cc2[nH]c3ccccc3c2c(C)n1,33,-48,1,20,14,18
COc1ccc(OC)c(NC(=O)COC(=O)c2ccc(OC)c(S(=O)(=O)N3CCOCC3)c2)c1,9,-10,-2,nt,12,-11
O=C(Oc1ccc2ccccc2c1)c1ccco1,-11,18,-3,28,12,0
CCOC(=O)c1nnc(-c2ccc(C)cc2)nc1Oc1ccccc1Cl,28,-4,-11,78*,26,13
CC[C@@H](C)[C@H](C(CC(=O)N1CCCC1[C@@H](OC)[C@H](C)C(=O)N[C@H](Cc1ccccc1)c1nccs1)OC)N(C)C(=O)[C@H](NC(=O)[C@@H](C(C)C)N(C)C)C(C)C (stereo partly specified),-10,62*,-28,nt,21,47
O=C(COc1ccc(Br)cc1)Nc1ccccc1N1CCCC1,17,-8,-10,70*,9,9
SMILES,Peg3 promoter,CF NFkB inh,KKLEB tox,CHOP inh,HIF-2a block,MITF TRPM1 inh
COc1ccc2[nH]c(=O)c(CN(CCO)S(=O)(=O)c3c(C)ccc4nsnc34)cc2c1,-4,17,0,2,22,2
COc1cc(/C=C2\SC(=O)N(CCN)C2=O)ccc1OS(=O)(=O)c1cc(C)ccc1C,23,7,-6,93*,2,-2
Fc1ccc(-c2nc(-c3cccs3)[nH]c2-c2ccc(F)cc2)cc1,28,8,-6,74*,18,16
CC(=O)c1cc2c(C)c(C(=O)c3ccccc3)oc2cc1O,-172,-16,3,83*,-155,-72
O=C1NC(=O)C2(CCCCCC2)N1,-3,0,0,nt,11,-3
c1ccc(-c2nnc(-c3ccccn3)c(-c3ccccn3)n2)nc1,7,-22,12,2,13,nt
